CYP2C19 inh = human CYP2C19 inhibition | AID 778 | inhibition, % at 5 µM | P33261 | CYP2C19 Supersomes, luciferin-H EGE luminescence, 30 min | hit rate 21% among 96,000;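 active = CYP2C19 inhibition above a set limit at 5 µM in the primary screen, cut at about 50% in these data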;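 also: plate controls were negative control wells for no effect and 2.5 mM tranylcypromine positive control for full effect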
CYP2C19 act = activators of human cytochrome P450 2C19 | P33261 | recombinant CYP2C19, luciferin-H EGE luminescence; stronger effect = higher value; 0 = fully inhibited enzyme, 1 = untreated enzyme | activation factor at 5 µM | 96,000 tested, under 10 active;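 active = activation factor of at least 2 at 5 µM in the primary screen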;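 also: 0 = wells with 2.5 mM tranylcypromine and 1 = vehicle-only wells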
CYP2C9 inhib = inhibitors of human CYP2C9; AID 777; hit rate 20% among 96,000; CYP2C9 Supersomes, luciferin-H conversion, luminescence; inhibition, % at 5 µM; P11712;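 active = blocking of liver enzyme CYP2C9 beyond about 50% at 5 µM, limit read from the data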
Target sequence (P11712 whole entry, looked up): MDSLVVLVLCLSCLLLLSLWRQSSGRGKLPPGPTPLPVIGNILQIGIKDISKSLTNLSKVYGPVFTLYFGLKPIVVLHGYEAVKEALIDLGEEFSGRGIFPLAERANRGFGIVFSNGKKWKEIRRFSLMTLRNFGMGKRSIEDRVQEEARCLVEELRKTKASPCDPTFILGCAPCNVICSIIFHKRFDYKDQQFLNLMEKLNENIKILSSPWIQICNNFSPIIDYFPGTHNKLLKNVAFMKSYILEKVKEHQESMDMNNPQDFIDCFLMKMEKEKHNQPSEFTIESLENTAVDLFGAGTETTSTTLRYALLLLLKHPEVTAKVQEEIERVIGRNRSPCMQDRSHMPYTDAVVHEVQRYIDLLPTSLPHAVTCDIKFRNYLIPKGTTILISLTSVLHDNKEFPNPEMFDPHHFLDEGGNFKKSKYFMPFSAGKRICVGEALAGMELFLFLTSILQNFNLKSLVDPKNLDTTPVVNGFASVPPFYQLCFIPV
Measles CPE = protection of cells from measles virus. Measles virus-infected cells, CPE protection, absorbance. protection (pct of control), % at 4 µM. hit rate 1.5% among 140,000. AID 841; in the data active = protection mostly above about 24%, no sharp cut-off; inactive = mostly below about 26%
CYP2C9 act = CYP2C9 (human) activation | recombinant CYP2C9, luciferin-H conversion, luminescence; stronger effect = higher value; factor 1 = untreated enzyme, 0 = blocked | activation factor at 5 µM | hit rate 1.4% among 96,000 | P11712;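 active = activation factor of 2 or more for CYP2C9 at a 5 µM dose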;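 also: 0 = sulfaphenazole-blocked wells and 1 = vehicle-only wells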
An asterisk follows results filed as active. This is a sample that favours compounds with a hit; in the whole collection about 22% have one here.

What do the screens show for `O=S(=O)(c1ccccc1)c1ccc(NCc2ccco2)cc1`?
CYP2C19 inh: 67*; CYP2C19 act: 0.3; CYP2C9 inhib: -61; Measles CPE: 2; CYP2C9 act: 1.6

Results for Cc1cc(C)nc(NS(=O)(=O)c2ccc(NC(=O)c3ccc(N4C(=O)CCC4=O)cc3)cc2)n1 ?
Measles CPE: 15

How did CCN(CC)S(=O)(=O)c1cccc(-c2nnc(SCC(N)=O)n2CCc2ccccc2)c1 do in these assays?
Measles CPE: 15

How did S=C1NCCOCCNC(=S)NCCOCCOCCOCCN1 do in these assays?
Measles CPE: 6

What do the screens show for `Cc1cc(C)nc(Sc2c(C)n[nH]c2C)n1`?
CYP2C19 inh: 0; CYP2C19 act: 1; CYP2C9 inhib: -57; Measles CPE: 10; CYP2C9 act: 1.6

How did COc1ccc(NC(=O)c2cc(OC)c(OC)c(OC)c2)cn1 do in these assays?
CYP2C19 inh: 56*; CYP2C19 act: 0.4; CYP2C9 inhib: 42; Measles CPE: 3; CYP2C9 act: 0.6

Results for Cn1c(N)c(C(=O)c2ccc(F)cc2F)c(=O)n(C)c1=O ?
Measles CPE: 17

How did c1ccc2c(Nc3nc(N4CCOCC4)c4ccccc4n3)cccc2c1 do in these assays?
Measles CPE: 7

Results for O=C(/C=C/c1ccccc1)c1ccc2c3c(cccc13)CC2 ?
Measles CPE: 8

What do the screens show for `CCOC(=O)c1ccc(N2CSC3=C(C#N)C(c4ccc(OC)cc4OC)CC(=O)N3C2)cc1` (centres undefined)?
CYP2C19 inh: 52*; CYP2C19 act: 0.5; CYP2C9 inhib: 91*; Measles CPE: 1; CYP2C9 act: 0.1

How did CCOC(=O)CSc1nc2c(sc(=S)n2Cc2ccco2)c(=O)n1-c1ccc(F)cc1 do in these assays?
CYP2C19 inh: 56*; CYP2C19 act: 0.4; CYP2C9 inhib: 72*; Measles CPE: 7; CYP2C9 act: 0.3

What do the screens show for `Cc1ccccc1-n1c(=O)c2ccccc2n2nnnc12`?
CYP2C19 inh: 58*; CYP2C19 act: 0.4; CYP2C9 inhib: -8; Measles CPE: 6; CYP2C9 act: 1.1

What do the screens show for `O=S(=O)(Nc1ccc(-n2cccc2)cc1)c1ccccc1`?
CYP2C19 inh: 100*; CYP2C19 act: 0; CYP2C9 inhib: 98*; Measles CPE: 8; CYP2C9 act: 0

What do the screens show for `COc1ccc(/C=C/C(=O)OCC(=O)NCc2ccco2)cc1OC`?
Measles CPE: 5

What do the screens show for `CCCS(=O)(=O)N1CCN(c2ccccc2F)CC1`?
CYP2C19 inh: 68*; CYP2C19 act: 0.3; CYP2C9 inhib: 47; Measles CPE: 7; CYP2C9 act: 0.5

What do the screens show for `CCN1C(=O)CC2(C[N+]3(C)CCC2CC3)C1=O` (centres undefined)?
Measles CPE: 8

What do the screens show for `CCc1nc2c(nnn2Cc2ccc(F)cc2)c(=O)[nH]1`?
CYP2C19 inh: 88*; CYP2C19 act: 0.1; CYP2C9 inhib: 10; Measles CPE: 12; CYP2C9 act: 0.9

What do the screens show for `C[C@]12C=CC(=O)C=C1CCC1C3CC[C@](O)(C(=O)CO)[C@@]3(C)CC3OC312` (some centres undefined)?
Measles CPE: 42*

How did Cc1ccc(NC(=O)N/C=C/c2ccco2)c(C)c1 do in these assays?
CYP2C19 inh: 76*; CYP2C19 act: 0.2; CYP2C9 inhib: 61*; Measles CPE: 22; CYP2C9 act: 0.4

What do the screens show for `CCc1ccc(C(=O)NCC2COc3ccccc3O2)o1` (centres undefined)?
CYP2C19 inh: 92*; CYP2C19 act: 0.1; CYP2C9 inhib: 58*; Measles CPE: 4; CYP2C9 act: 0.4

Results for Cc1ccc(S(=O)(=O)N2CCCC2C(=O)N2CCCCCC2)cc1 (centres undefined) ?
CYP2C19 inh: 21; CYP2C19 act: 0.8; CYP2C9 inhib: -168; Measles CPE: 11; CYP2C9 act: 2.7*

What do the screens show for `Cc1ccc(NCc2cccnc2)c(Br)c1`?
Measles CPE: 18

How did COc1ccc(C)cc1NC(=O)C1CCCN1S(=O)(=O)c1ccc2c(c1)CCC(=O)N2 (centres undefined) do in these assays?
CYP2C19 inh: 39; CYP2C19 act: 0.6; CYP2C9 inhib: -60; Measles CPE: 17; CYP2C9 act: 1.6

Results for Nc1nc(Cl)cc(N2CCC(c3cc(-c4ccc(Cl)cc4)n[nH]3)CC2)n1 ?
CYP2C19 inh: 11; CYP2C19 act: 0.9; CYP2C9 inhib: -4; Measles CPE: 5; CYP2C9 act: 1

How did O=C(O)CCCC(=O)NCc1ccccn1 do in these assays?
CYP2C19 inh: 1; CYP2C19 act: 1; CYP2C9 inhib: 2; Measles CPE: 16; CYP2C9 act: 1

What do the screens show for `Cc1sc2ncn(CC(=O)OCC(=O)NC(C)(C)C)c(=O)c2c1C`?
CYP2C19 inh: 26; CYP2C19 act: 0.7; CYP2C9 inhib: 36; Measles CPE: 3; CYP2C9 act: 0.6

Results for CC1(C(=O)NCc2ccccc2)Oc2ccccc2NC1=O (centres undefined) ?
CYP2C19 inh: 77*; CYP2C19 act: 0.2; CYP2C9 inhib: 76*; Measles CPE: 10; CYP2C9 act: 0.2

How did O=C(Nc1ccc2c(c1)OCO2)c1cccc2c1C(=O)N(Cc1cccnc1)C2 do in these assays?
CYP2C19 inh: 34; CYP2C19 act: 0.7; CYP2C9 inhib: 77*; Measles CPE: 8; CYP2C9 act: 0.2

Results for CC(C)C(=O)Nc1cc(S(=O)(=O)Nc2cccc(Cl)c2)ccc1Cl ?
Measles CPE: 26

Results for O=C(Nc1cccc(C(F)(F)F)c1)c1cccnc1N1CCCC1 ?
CYP2C19 inh: 48; CYP2C19 act: 0.5; CYP2C9 inhib: -239; Measles CPE: 7; CYP2C9 act: 3.4*

What do the screens show for `CCOC(=O)c1c(-c2ccccc2)csc1NC(=O)c1ccc(N2C(=O)CCC2=O)cc1`?
CYP2C19 inh: 15; CYP2C19 act: 0.8; CYP2C9 inhib: 50*; Measles CPE: 4; CYP2C9 act: 0.5

Results for C=CCn1c(=O)c2ccccc2n2c(SCC(=O)c3ccccc3)nnc12 ?
CYP2C19 inh: 82*; CYP2C19 act: 0.2; CYP2C9 inhib: 71*; Measles CPE: 1; CYP2C9 act: 0.3

Results for COc1cccc(CNC(=O)C2CCN(S(=O)(=O)N3CC(C)CC(C)C3)CC2)c1 (centres undefined) ?
CYP2C19 inh: 15; CYP2C19 act: 0.8; CYP2C9 inhib: 10; Measles CPE: 6; CYP2C9 act: 0.9

Results for COc1ccc(C(CC(=O)O)NC(=O)Cc2ccccc2)cc1OC (centres undefined) ?
Measles CPE: 1

Results for COc1cccc(SCc2noc(C(=O)NC(C)C)c2C(=O)O)c1 ?
CYP2C19 inh: 11; CYP2C19 act: 0.9; CYP2C9 inhib: 61*; Measles CPE: 6; CYP2C9 act: 0.4

From PubChem
